Screening results from PubChem BioAssay.
The list is not random: actives were taken first. Their share in the collection is about 7.4%.
Rab9 promoter act: activators of Rab9 promoter; Potency, µM (highest dose often 9.22 µM), without a hit: at the top dose activation, negative = inhibition, usual class: activators; hit rate 2.8% among 320,000; Huh7 Rab9 promoter-luciferase reporter, luminescence, 24 h; AID 485297; also: % of control where 0% means no effect; nearly all actives have a fitted effect of over 60% in size
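Quantitative HTS format; Huh7 Rab9-luciferase reporter cells (1500/well) receive compound 2 h post-plating, incubate 24 h at 37 °C, then get luciferase reagent for 10 min before luminescence reading.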
FLuc counter: counter-screen for miR-21 project: firefly luciferase inhibitors or activators. P08659. purified FLuc, Km substrates, luminescence inhibition. Potency, µM (highest dose often 57.5 µM), without a hit: top-dose activity change, negative = inhibition, most hits filed as inhibitors. hit rate 6.9% among 360,000;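 also: plate controls were vehicle for no effect and reference inhibitor for full effect; nearly all actives have a fitted effect of over 55% in size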
Target sequence (P08659 whole entry, looked up): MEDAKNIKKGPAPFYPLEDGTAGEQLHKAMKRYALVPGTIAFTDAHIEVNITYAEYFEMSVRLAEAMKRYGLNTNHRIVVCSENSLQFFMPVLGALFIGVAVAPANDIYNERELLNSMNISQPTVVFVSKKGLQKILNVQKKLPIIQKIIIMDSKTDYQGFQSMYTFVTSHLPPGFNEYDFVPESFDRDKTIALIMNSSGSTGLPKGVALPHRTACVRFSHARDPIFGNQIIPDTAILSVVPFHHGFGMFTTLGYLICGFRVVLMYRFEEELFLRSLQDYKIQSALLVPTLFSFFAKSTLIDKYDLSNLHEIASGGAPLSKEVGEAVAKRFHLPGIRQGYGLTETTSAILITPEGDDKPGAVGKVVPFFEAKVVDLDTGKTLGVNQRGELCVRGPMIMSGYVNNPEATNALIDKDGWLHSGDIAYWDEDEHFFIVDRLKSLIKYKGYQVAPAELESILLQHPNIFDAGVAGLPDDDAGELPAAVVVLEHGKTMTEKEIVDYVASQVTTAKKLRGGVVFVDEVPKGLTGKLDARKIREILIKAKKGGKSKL
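Purified P. pyralis luciferase (10nM final) with 10uM D-luciferin and 10uM ATP (Km levels) in 50mM Tris acetate pH 7.5, 10mM Mg acetate, 0.01% Tween-20, 0.05% BSA; qHTS 6-point titration, ~60 µM downward; luminescence read.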
SMN2 splice up: enhancers of SMN2 splice variant expression; hit rate 2.8% among 210,000; HEK293 SMN2-luciferase splicing reporter, luminescence, 30-36 h; Potency, µM (doses to about 46.1 µM), without a hit: top-dose activity change, positive = activation, usual class: activators; also: % of control where 0% means no effect; nearly all actives have a fitted effect of over 55% in size
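HEK293 cells carry an SMN2 minigene-luciferase reporter in which exon 7 inclusion puts luciferase in frame. Cells were seeded at 2000 cells/well, attached for 10-12 hours, then exposed to compounds for 30-36 hours at 37C before ONE-Glo luminescence.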
ELG1 genotox: induces genotoxicity in HEK293T cells with luciferase-tagged ELG1; HEK293T ELG1-luciferase reporter, luminescence, 16 h; Potency, µM (top dose mostly 46 µM), for the others: at the top dose activity change, positive = activation, hits mostly activators; hit rate 1.3% among 330,000; AID 504466; also: % of control where 0% means no effect; nearly all actives have a fitted effect of over 60% in size
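HEK293T cells expressing luciferase-tagged ELG1 were treated with compound or DMSO for 16 hr at 37°C. Luciferase activity was then read after 30 min with ONE-Glo at room temperature; rising signal flags genetic stress.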
NPC1 promoter act: NPC1 promoter activation; Potency, µM (doses to about 9.22 µM), inactives show at the highest dose activation, hits mostly activators; Huh7 NPC1 promoter luciferase reporter, 24 h; hit rate 2.4% among 320,000; also: % of control where 0% means no effect; nearly all actives have a fitted effect of over 60% in size
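Stably transfected Huh7 (NPC1 promoter→luciferase), 1500 cells/well in Opti-MEM + 10% FBS, 2 h settle, then compound 24 h at 37 °C. Luminescence after 10 min with Amplite reagent.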
* marks the source's active call; other numbers are inactive results; ? = inconclusive; nt = no result given; [ ] = remark or other dose. Calls follow the shape of the dose curve; as a rule, active = well fitted curve in the direction sought with a large enough effect; inconclusive = small, poorly fitted or top-dose-only effect, or another doubt; inactive = no such curve, though single readings can be large; an effect the other way counts as inactive or inconclusive. Potency is read from the fitted curve at half-maximal effect.

SMILES	Rab9 promoter act	FLuc counter	SMN2 splice up	ELG1 genotox	NPC1 promoter act
Cc1c(N=Cc2nc3ccccc3[nH]2)c(=O)n(-c2ccccc2)n1C	8.0%	13.5µM*	-35.3%	-0.4%	13.5%
O=C(O)c1ccccc1C(=O)Nc1ccc(-n2ccc(C(F)(F)F)n2)cc1	-5.9%	?	nt	0.0%	-8.5%
COc1cc(NC(=O)CC(C)n2nc(C)cc2C)cc(OC)c1 (stereo not given)	nt	-2.1%	nt	nt	nt
O=C1NC(=O)/C(=C\c2ccc(Cl)nc2)S1	?	15.1µM*	nt	?	?
Cc1ccc(C(=O)Nc2ccc(F)cc2F)o1	21.4%	-19.7%	-7.9%	-0.7%	10.9%
N/C(=N\OC(=O)Cc1ccccc1[N+](=O)[O-])c1ccccn1	-10.2%[1.84 µM]	?	-16.5%	?	7.0%
c1ccc(Nc2cccc(Nc3ccccc3)n2)cc1	?	19µM*	-22.3%	?	16.9%
Cc1ccn2cc(-c3ccc4c(c3)NC(=O)CO4)nc2c1	0.562µM*	2.39µM*	5.62µM*	?	1.26µM*
O=C(CSc1ncn[nH]1)Nc1ccccc1-c1ccccc1	-0.1%	-3.8%	-5.2%	0.0%	-7.3%
CCC(C(=O)O)N1C(=O)/C(=C/C(C)=C/c2ccccc2)SC1=S (stereo not given)	3.6%	-1.9%	nt	0.1%	-5.0%
CC(C)Cc1nnc(NC(=O)c2ccc3c(c2)OCCO3)s1	0.631µM*	1.9µM*	nt	?	2µM*
O=C(NCCCN1CCCCCC1)C(c1ccccc1)C1CCCCC1 (stereo not given)	nt	nt	-9.5%	nt	nt
O=C(N=C1SCC(=O)N1c1ccccc1Cl)c1ccco1	?	?	15.8%	?	?
O=C(O)c1cccc(-c2ccc3c(c2)OCO3)c1	11.9%	?	nt	6.3%	-0.7%
CC1CCCN(c2ccc3nc4ccccc4c(=O)n3n2)C1 (stereo not given)	?	1.07µM*	1.26µM*	-12.0%	?
CC(C)=CCNc1ncnc2c1c(C#N)cn2[C@H]1O[C@@H](CO)[C@@H](O)[C@@H]1O	nt	nt	-10.7%[9.22 µM]	nt	nt
COc1ccc(N2C(=O)c3ccccc3NC2(C)C)cc1	?	-2.5%	8.91µM*	-1.6%	?
CCN(CC)c1ccc(N=Cc2ccc(N(CC)CC)cc2O)cc1	-2.0%	-11.2%	24.4%	-16.3%	5.9%
COc1ccc(CCCc2nnc(SCC(=O)Nc3ccc(C)cc3)o2)cc1C	nt	-5.2%	nt	nt	nt
COc1ccc(NC(=O)CSc2nc(-c3cccs3)cc(C(F)(F)F)n2)c(OC)c1	nt	-10.0%	5.1%	nt	nt
CC(C)n1c(CN(C)c2ccccc2)nc2ccccc21	-2.5%	-9.7%	nt	-7.1%	-5.2%
Cc1cccc(C(=O)Nc2nnc(SCC(=O)NC3CC3)s2)c1	?	19µM*	nt	?	?
COc1ccccc1CCC(=O)Nc1nc2ccccc2[nH]1	?	13.5µM*	12.6µM*	?	?
CSc1nc(-c2ccc(Cl)cc2)c(C#N)c(=O)n1C	-7.2%	-0.1%	-23.7%	-1.9%	-7.6%
CCOC(=O)CNC(=O)c1ccc(SCC)cc1	?	19µM*	nt	?	?
SMILES	Rab9 promoter act	FLuc counter	SMN2 splice up	ELG1 genotox	NPC1 promoter act
N#Cc1nc(-c2ccc(Cl)cc2)oc1NCCc1ccccn1	?	-10.4%	22.4%	8.2µM*	?
CCOc1cccc(-c2cc(-c3n[nH]c(=S)n3CC)c3ccccc3n2)c1	-6.4%	12µM*	-16.0%	-9.7%	8.4%
COc1ccc(OCc2cccc(C(=O)NN)c2)cc1	0.0891µM*	6.01µM*	3.16µM*	?	0.0891µM*
N#CCC(=O)Nc1ccc(C(=O)Nc2ccc3c(c2)OCO3)cc1	26.4%	?	nt	17.0%	13.9%
CCCn1c(CN2CCN(c3ccc(OC)cc3)CC2)nc2c1c(=O)[nH]c(=O)n2C	nt	1.3%	-8.7%	nt	nt
N#C/C(=C/c1ccncc1)c1nc2ccccc2c(=O)[nH]1	-8.1%	?	nt	-0.5%	-2.4%
Cc1cc(C)c2c(=O)n(CC(=O)Nc3cccc(F)c3)sc2n1	-2.4%	9.53µM*	nt	2.8%	-2.7%
O=C(N/N=C/c1ccco1)c1cc(-c2ccccc2)nc2ccccc12	0.3%	21.3µM*	nt	-4.3%	13.5%
COc1ccc(-c2nnc(N(C)C(=O)c3ccno3)s2)cc1	3.16µM*	10.7µM*	11.2µM*	?	?
